In the supplement of paper PMC10646978:
± gives the standard deviation.

Key:
Details in all cases: modulator concentration 10 µM
[1] = test system: RAW-Dual (murine macrophage reporter line); experiment: NF-kB reporter (SEAP) activity fold change vs agonist alone; higher = enhanced NF-kB activity
Outline: (§1)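 Compound reached 10 μM final in each well by pin transfer, onto RAW-Dual murine macrophage reporter cells seeded at 50 000 per well in 384-well plates. After 1 hour at 37 °C, the cells were stimulated overnight with a PRR agonist. SEAP in the supernatant was read with QUANTI-Blue at 620 nm absorbance for NF-κB, and Lucia luciferase was read with QUANTI-Luc luminescence for IRF. Each signal was turned into fold change against the mean agonist-only control on the same plate, and two replicate plates were averaged with propagated errors.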

[2] = test system: RAW-Dual (murine macrophage reporter line); experiment: IRF reporter (Lucia luciferase) activity fold change vs agonist alone; higher = enhanced IRF activity
Outline: as §1

[3] = test system: RAW-Dual (murine macrophage reporter line); experiment: viability score (confluency relative to resting cells, overnight) (fraction); higher = more viable, active = viable (0.7 or more)
Outline: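 In 384-well plates, RAW-Dual macrophages received compound at a final 10 μM overnight. Two confluency masks were then made with IncuCyte software from IncuCyte images of all imaged wells. The viability score is defined as confluency relative to resting cells. Passing the cutoff required both masks to lie above 70% of resting cells.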

[4] = agonist: CpG ODN 1826 0.5 ug/mL

Row | Compound | NF-kB reporter [1, 4] | NF-kB reporter ([1]; agonist: LPS 0.1 ug/mL) | NF-kB reporter ([1]; agonist: MPLA […]) | IRF reporter ([2]; agonist: 3'3'-cGAMP 10 ug/mL) | IRF reporter ([2]; agonist: LPS 0.1 ug/mL) | IRF reporter ([2]; agonist: MPLA […]) | viability score [3]
1 | Nc1ncnc2c1ncn2[C@@H]1O[C@H](CO)[C@@H](O)[C@@H]1O.O | 1.09 ± 0.064 | 1.02 ± 0.065 | 0.997 ± 0.058 | 0.714 ± 0.026 | 1.04 ± 0.13 | 1.18 ± 0.14 | 0.991 (active)
2 | O=C1C(=CNCCN2CCOCC2)C(C(F)(F)F)=NN1c1nc2ccccc2s1 | 0.967 ± 0.079 | 1.01 ± 0.056 | 0.863 ± 0.06 | 0.947 ± 0.044 | 1.32 ± 0.17 | 0.98 ± 0.065 | 1.01 (active)
3 | CC(O)C(=O)O.CN1CCN(c2ccc3nc(-c4c(N)c5c(F)cccc5[nH]c4=O)[nH]c3c2)CC1 | 0.167 ± 0.011 | 0.107 ± 0.0086 | 0.294 ± 0.019 | 2.41 ± 0.23 | 0.434 ± 0.076 | 0.506 ± 0.084 | 0.966 (active)
4 | CCC(=O)Nc1ccc(S(=O)(=O)N2CCCC(Cc3nc(C4CC4)no3)C2)c(C)c1 (centres undefined) | 0.885 ± 0.062 | 0.986 ± 0.1 | 1.01 ± 0.065 | 0.88 ± 0.048 | 1.21 ± 0.26 | 1.38 ± 0.51 | 0.961 (active)
5 | COc1ccc(CCNc2nnc(Cc3ccc(Cl)cc3)c(=O)[nH]2)cc1OC | 0.928 ± 0.068 | 1.1 ± 0.089 | 0.877 ± 0.11 | 0.977 ± 0.05 | 1.07 ± 0.065 | 1.04 ± 0.08 | 1.02 (active)
6 | Cc1ccc(-n2nc(C(C)(C)C)cc2NC(=O)NCc2cc(F)ccc2Oc2ccc3c(cnn3CCO)c2)cc1 | 0.878 ± 0.046 | 0.942 ± 0.15 | 0.964 ± 0.056 | 1.06 ± 0.058 | 1.19 ± 0.22 | 1.24 ± 0.44 | 1.01 (active)
7 | Clc1cccc(OCCCOc2cccc3cccnc23)c1 | 0.586 ± 0.046 | 1.13 ± 0.091 | 1.53 ± 0.17 | 0.948 ± 0.11 | 1.18 ± 0.083 | 2.83 ± 0.56 | 0.818 (active)
8 | CCOc1ccc(Nc2oc(-c3ccc(COc4ccc(C)cc4)o3)nc2C#N)cc1 | 1.03 ± 0.082 | 0.717 ± 0.089 | 1.04 ± 0.099 | 0.998 ± 0.035 | 1.41 ± 0.24 | 1.67 ± 0.41 | 0.832 (active)
9 | CS(=O)(=O)C1CCN(C(=O)C2(c3ccccc3)CCOCC2)C1 (centres undefined) | 0.986 ± 0.11 | 1.04 ± 0.083 | 0.927 ± 0.047 | 0.977 ± 0.068 | 1 ± 0.087 | 1.03 ± 0.33 | 1.02 (active)
10 | O=C(O)c1ccccc1O | 1.03 ± 0.23 | 1.04 ± 0.18 | 0.923 ± 0.052 | 0.925 ± 0.03 | 1.34 ± 0.12 | 1.23 ± 0.094 | 0.995 (active)
11 | Cc1cc(OCC(O)Cn2cnc3ccccc32)ccc1Cl (centres undefined) | 1.05 ± 0.06 | 1.1 ± 0.084 | 1.14 ± 0.082 | 0.913 ± 0.035 | 0.9 ± 0.086 | 0.685 ± 0.12 | 0.906 (active)
12 | CCCN1CCC(NCCc2cccc(Cl)c2)CC1 | 0.11 ± 0.018 | 0.9 ± 0.14 | 1.18 ± 0.091 | 0.704 ± 0.045 | 1.13 ± 0.18 | 1.13 ± 0.17 | 1 (active)
